Results on 95 molecules are retold here after PubChem BioAssay AID372 (MTDP, 2006).

Each structure is given as a SMILES string. The whole screen tested about 100,000 compounds, of which about 770 (0.77%) were called active. This is one part of a sample in which actives are shown more often than they occur. No stated cut-off is given here; in the data, active means inhibition above about 50%; inactive means the rest.

The experiment has as its target Gag-Pol polyprotein (Human immunodeficiency virus type 1 group M subtype B (isolate HXB2)) (UniProt P04585). The experiment is described as follows: RNase H inhibition, HIV 1 Gag Pol polyprotein, FRET biochemical assay, screening (AID 372). The settings on record: HIV-1 RT RNase H, FRET RNA/DNA substrate fluorescence; at 10 µM; stronger effect = higher value.
One may read the inhibition as the percentage by which the read-out fell short of the control. Turning to `Cc1nc2cc(-c3ccc(I)cc3)[nH]n2c(=O)c1C`, the inhibition is 0% (inactive).

With `COc1cccc(N2C(=O)/C(=C/c3cccc(O)c3)SC2=S)c1`, the inhibition is 29% (inactive).

With `COc1ccc(Cl)cc1NC(=O)C(=O)NCc1ccncc1`, the inhibition was 59% (active).

On to `O=C1NC(=O)N(c2ccc3c(c2)OCO3)C(=O)/C1=C/c1ccc(-c2cccc(Cl)c2)o1`, for which the inhibition is 53% (active).

On to `O=C(O)c1ccc(-n2c(/C=C\c3ccccc3)nc3ccccc3c2=O)cc1`, for which the inhibition is 7% (inactive).

Consider `CC1CC(N(c2ccccc2)S(=O)(=O)c2ccc(Cl)cc2)c2ccccc2N1` (stereo not given), for which the inhibition is 60% (active).

Regarding `Cc1ccc(CN2CCN(/N=C\c3ccccc3)CC2)cc1`, the inhibition was 8% (inactive).

As for `Brc1ccc(Nc2nc3ccccc3nc2Nc2ccc(Br)cc2)cc1`, the inhibition is 55% (active).

As to `CCOc1ccc(-c2nc3cc(NC(=S)NC(=O)c4ccccc4C)ccc3o2)cc1`, the inhibition is 61% (active).

As to `Cc1cccc(N2C(=O)NC(=O)/C(=C\c3cccn3-c3ccccc3)C2=O)c1`, the inhibition is 22% (inactive).

Regarding `COc1cccc(N=Cc2c(O)ccc3ccccc23)c1`, the inhibition was 13% (inactive).

As for `Cc1c(C(=O)Oc2ccc3c(c2)C(C)CC(C)(C)N3)cccc1[N+](=O)[O-]` (stereo not given), the inhibition is 21% (inactive).

With `CCC(C)c1ccc(NC(=S)NC(=O)c2ccc(OC)c(Br)c2)cc1` (stereo not given), the inhibition is 9% (inactive).

`Ic1cccc(-c2nc(-c3ccncc3)no2)c1`: the inhibition is 59% (active).

With `O=C(Nc1ccc2ccccc2c1)c1cc(I)ccc1Cl`, the inhibition was 23% (inactive).

`O=C(/C=C/c1cccc([N+](=O)[O-])c1)Nc1ccc(-c2nc3ccccc3o2)c(O)c1`: the inhibition is 14% (inactive).

For the molecule `CN(C(=O)c1ccc(Cl)c([N+](=O)[O-])c1)c1ccccc1`, the inhibition is 17% (inactive).

Take `COc1ccc(C=Nc2ccc(C)c(F)c2)cc1OC`: the inhibition is 6% (inactive).

On to `COc1ccc(/C=N/Nc2nc(Nc3ccc(F)cc3)nc(N3CCCCC3)n2)cc1`, for which the inhibition was 6% (inactive).

`CC(=O)c1cccc(-c2ccc(/C=C3\C(=O)NC(=O)C(C#N)=C3C)o2)c1`: the inhibition was 43% (inactive).

As to `Cc1cc(C)n(C(=O)C(C)N2C(=O)c3ccccc3C2=O)n1` (stereo not given), the inhibition was 43% (inactive).

Regarding `O=C1NN(c2ccc(Cl)cc2)C(=O)/C1=C\c1ccc(O)c(O)c1`, the inhibition is 57% (active).

Turning to `CCCCOc1ccc(C(=O)NC(=S)Nc2cccc(Cl)c2Cl)cc1`, the inhibition was 15% (inactive).

In the case of `CCOc1cc(/C=C2\C(=O)NC(=O)N(c3ccc(Cl)cc3)C2=O)cc(Cl)c1OCC`, the inhibition is 0% (inactive).

With `Cc1ccc(/C=C2\SC(=S)N(CCC(=O)Nc3ccc(S(N)(=O)=O)cc3)C2=O)cc1`, the inhibition is 57% (active).

Regarding `O=C(N1CCN(C(c2ccccc2)c2ccccc2)CC1)C12CC3CC(CC(C3)C1)C2`, the inhibition is 25% (inactive).

For the molecule `O=C(Nc1ccc(Cl)cc1)c1cccc(N2C(=O)c3cccnc3C2=O)c1`, the inhibition is 0% (inactive).

On to `Cc1ccccc1S(=O)(=O)N=C1C=CC(=O)C(Cl)=C1`, for which the inhibition was 11% (inactive).

As for `O=C1/C(=C\c2ccc(O)c(O)c2)SC(=S)N1c1ccc(F)cc1`, the inhibition was 74% (active).

`CCN(CC)CCOc1c(C)cc(Cl)cc1Cl`: the inhibition is 0% (inactive).

As for `O=C(COc1ccccc1[N+](=O)[O-])Nc1ccc2oc(-c3cc(Br)ccc3Cl)nc2c1`, the inhibition was 49% (inactive).

Regarding `O=C1NC(=Nc2cccc(Cl)c2Cl)S/C1=C\c1ccc(O)cc1`, the inhibition was 12% (inactive).

Regarding `CCOC(=O)C1=C(C)NC2=C(C(=O)CC(C)(C)C2)C1c1cccc(O)c1` (stereo not given), the inhibition was 0% (inactive).

On to `O=C(Oc1ccc([N+](=O)[O-])cc1)c1ccc(Cl)c(S(=O)(=O)N2CCOCC2)c1`, for which the inhibition was 0% (inactive).

For `CCOc1ccc(NC(=O)CC2S/C(=N\N=C(/C)c3ccc(F)cc3)NC2=O)cc1` (stereo not given), the inhibition is 6% (inactive).

With `Cc1ccc(NC(=O)C(=NNc2ccccc2)C(=O)Nc2ccc(C)cc2)cc1`, the inhibition was 0% (inactive).

For the molecule `COc1cccc(Nc2nc(-c3cc4cc(Br)ccc4oc3=O)cs2)c1`, the inhibition was 12% (inactive).

Regarding `COc1ccc(-c2cc(C(=O)Nc3cccc(Cl)c3)c3ccccc3n2)cc1OC`, the inhibition was 14% (inactive).

On to `CS(=O)(=O)N(Cc1ccc(C(=O)Nc2cccc(C(F)(F)F)c2)cc1)c1ccccc1`, for which the inhibition is 58% (active).

For `O=[N+]([O-])c1ccccc1C=Nc1cccc2ccccc12`, the inhibition was 6% (inactive).

As to `O=C(Nc1ccccc1-c1ccccc1)c1ccc2c(c1)C(=O)N(c1ccccc1-c1ccccc1)C2=O`, the inhibition was 17% (inactive).

Regarding `C=CCOc1ccc(/C=C2\SC(N3CCN(c4ccccc4)CC3)=NC2=O)cc1`, the inhibition was 13% (inactive).

As to `COc1ccc(N2C(=O)/C(=C/c3ccc(O)c(OC)c3)SC2=S)cc1`, the inhibition was 26% (inactive).

Take `CCOC(=O)C1=C(C)N=c2s/c(=C\c3ccc(-c4cc(Cl)ccc4Cl)o3)c(=O)n2C1c1ccc(OC)cc1` (stereo not given): the inhibition is 50% (active).

For the molecule `COc1ccc2ccccc2c1-c1cc(C(=O)N/N=C/c2ccc(C)cc2)[nH]n1`, the inhibition was 13% (inactive).

`Cc1ccc(C(=O)Nc2ccc(Cc3ccncc3)cc2)cc1[N+](=O)[O-]`: the inhibition was 5% (inactive).

As for `CCOc1cc(C(=O)NCc2ccccc2OC)cc(OCC)c1OCC`, the inhibition is 2% (inactive).

For the molecule `Cc1ccc(NC(=O)CC2SC(=Nc3ccccc3)N(c3ccccc3)C2=O)cc1` (stereo not given), the inhibition is 5% (inactive).

Regarding `O=C(Nc1ccc2oc(-c3ccccc3)nc2c1)c1ccc([N+](=O)[O-])o1`, the inhibition is 6% (inactive).

For `Cc1ccc2nc(-c3ccc(C)c(NC(=S)NC(=O)c4cccc(Br)c4)c3)oc2c1`, the inhibition is 22% (inactive).

`CC1=C(C#N)C(c2cccc(F)c2)C2=C(CC(c3ccccc3)CC2=O)N1` (stereo not given): the inhibition was 11% (inactive).

Take `Cc1c(OCC(N)=O)ccc2c1oc(=O)c1ccccc12`: the inhibition was 47% (inactive).

With `Cc1cccc(N2C(=O)NC(=O)/C(=C\c3ccc(Oc4ccc([N+](=O)[O-])cn4)cc3)C2=O)c1`, the inhibition is 13% (inactive).

`Ic1cccc(-c2nc(-c3cccnc3)no2)c1`: the inhibition was 55% (active).

Take `CCCCOC(C)n1cc(Cl)c(=O)[nH]c1=O` (stereo not given): the inhibition is 3% (inactive).

With `CC1=C(C(=O)OC2CCCC2)C(c2ccccc2Cl)NC(=O)N1C` (stereo not given), the inhibition is 5% (inactive).

As to `O=C(Nc1ccc(F)cc1F)c1cnn2c1NC(c1cccs1)CC2C(F)(F)F` (stereo not given), the inhibition was 5% (inactive).

For the molecule `COc1ccc(CN2C(=O)NC(=O)/C(=C\C=C\c3ccccc3)C2=O)cc1`, the inhibition is 10% (inactive).

In the case of `COc1ccc(Cc2nc3ccccc3c(=O)n2/N=C/c2c[nH]c3ccccc23)cc1OC`, the inhibition is 52% (active).

On to `COc1cc(NC(=O)COc2ccc(C)c(C)c2)c(OC)cc1Cl`, for which the inhibition was 7% (inactive).

In the case of `C=CCn1cc(/C=c2\sc3n(c2=O)C(c2ccc(OC)cc2)C(C(=O)OCC)=C(C)N=3)c2ccccc21` (stereo not given), the inhibition is 15% (inactive).

With `Cc1ccc(-c2ccccc2)n1-c1ccc(O)c(C(=O)O)c1`, the inhibition was 6% (inactive).

With `O=S(=O)(CCc1nnc(-c2ccc(Br)cc2)o1)c1ccc(Cl)cc1`, the inhibition was 2% (inactive).

With `COc1cc(C(=O)NC(=S)Nc2cccc(-c3nc4ncccc4o3)c2C)cc(OC)c1OC`, the inhibition is 17% (inactive).

As for `O=C(CSc1nc2sc3c(c2c(=O)n1-c1ccc(Cl)cc1)CCCC3)c1ccccc1`, the inhibition is 13% (inactive).

Turning to `O=C(N/N=C\c1ccc[nH]1)c1cccc2c3c([nH]c12)CCCC3`, the inhibition was 24% (inactive).

In the case of `COc1ccc(C2CC(c3ccc(Cl)cc3)=NN2c2nc(-c3ccc(C)cc3)cs2)cc1OC` (stereo not given), the inhibition was 3% (inactive).

With `NS(=O)(=O)c1ccc(CCNC(=O)/C=C/c2cccc([N+](=O)[O-])c2)cc1`, the inhibition was 4% (inactive).

As for `Cc1nn(S(=O)(=O)c2ccc([N+](=O)[O-])cc2)c(C)c1Sc1ccc([N+](=O)[O-])cc1`, the inhibition was 18% (inactive).

On to `O=C1CC(c2ccccc2)CC(O)=C1C=NCc1ccc(F)cc1` (stereo not given), for which the inhibition is 8% (inactive).

For `O=C(/C=C/c1ccccc1)N1CCN(c2ccccc2)CC1`, the inhibition was 0% (inactive).

Take `COc1ccc(N2C(=O)/C(=C\c3cc(OC)ccc3O)SC2=S)cc1`: the inhibition was 22% (inactive).

As to `O=C(Nc1nnc(Cc2ccc(Cl)cc2)s1)Nc1ccc(Cl)cc1Cl`, the inhibition is 37% (inactive).

As for `O=C(/C=C/c1ccc(Cl)cc1)Nc1ccc(-c2nc3ccccc3o2)c(O)c1`, the inhibition is 20% (inactive).

For `COc1cc(/C=N\Nc2nnc3c(n2)[nH]c2c(C)cccc23)ccc1O`, the inhibition was 11% (inactive).

Turning to `Cc1ccccc1-c1nc2ccccc2c(=O)n1/N=C/c1c[nH]c2ccccc12`, the inhibition is 10% (inactive).

For `Cc1sc(NC(=O)c2ccc(F)cc2)c(C(N)=O)c1C`, the inhibition was 8% (inactive).

Turning to `COc1ccc(C(=O)NC(=S)Nc2ccc3oc(-c4cccc(F)c4)nc3c2)cc1OC`, the inhibition was 7% (inactive).

Turning to `COc1ccc(C(=O)NC(=S)Nc2ccc3oc(-c4ccc(OC)c(Cl)c4)nc3c2)cc1`, the inhibition was 20% (inactive).

In the case of `Cc1ccc(-c2nc3ccccc3o2)cc1NC(=O)COc1ccc(Cl)cc1`, the inhibition was 9% (inactive).

With `Cc1cc(=O)oc2cc(OC(=O)CCCOc3ccc(Cl)cc3Cl)ccc12`, the inhibition was 18% (inactive).

In the case of `O=C(NC(=S)Nc1ccc(-c2nc3ncccc3o2)cc1)c1cccc(Cl)c1`, the inhibition is 59% (active).

Consider `Nc1cccc(-c2nc3cc(Cl)cc(Cl)c3o2)c1`, for which the inhibition was 55% (active).

As to `Oc1c(Br)cc(/C=N/Nc2nnc3c(n2)[nH]c2ccccc23)c(O)c1Br`, the inhibition was 12% (inactive).

As to `CC1=NN(c2ccc(S(N)(=O)=O)cc2)C(=O)/C1=C\c1ccc(-c2cccc([N+](=O)[O-])c2)o1`, the inhibition is 57% (active).

On to `CCOc1ccc(N(CC(=O)Nc2c(C)cccc2C)S(C)(=O)=O)cc1`, for which the inhibition is 18% (inactive).

Consider `CCOC(=O)C1=C(C)N=c2s/c(=C/c3ccc(-c4cccc(C(F)(F)F)c4)o3)c(=O)n2C1c1cccs1` (stereo not given), for which the inhibition was 6% (inactive).

In the case of `COc1ccc(/C=C2\C(=O)NC(=O)N(c3ccccc3)C2=O)cc1I`, the inhibition is 39% (inactive).

For the molecule `C/C=C/c1ccc(OCCOCCOc2cccc(C)c2C)c(OC)c1`, the inhibition is 15% (inactive).

Turning to `O=C(Nc1ccc(Cl)cc1)C1CC(=O)N(c2cccc([N+](=O)[O-])c2)C1` (stereo not given), the inhibition is 4% (inactive).

Regarding `O=C(COc1ccc(Cl)cc1Cl)Nc1ccc(O)c(-c2nc3ccccc3s2)c1`, the inhibition is 61% (active).

As for `O=C(CSc1nc2ccccc2s1)Nc1ccc(F)c(Cl)c1`, the inhibition was 23% (inactive).

`CCC(=O)c1cc(Cl)ccc1NC(=O)c1ccc(Br)cc1`: the inhibition is 10% (inactive).

Take `O=C(Nc1ccc2oc(-c3cc(Br)ccc3Cl)nc2c1)c1ccccc1`: the inhibition is 29% (inactive).

With `CC(CCC(=O)Nc1ccc(F)cc1)CC(=O)Nc1ccc(F)cc1` (stereo not given), the inhibition is 6% (inactive).
